APP 5'UTR act: APP 5'UTR luciferase reporter activation | hit rate 1% among 190,000 | SH-SY5Y APP 5'UTR luciferase reporter, luminescence; zero percent = DMSO vehicle wells | activation, % at 2 µM;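 active means activation above a set limit, based on mean plus 3 SD of controls, cut at about 140% in these data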
hcDAF12 agonist: H. contortus DAF-12 activation, primary screen | hit rate 1.4% among 370,000 | HEK293 hcDAF-12 lit1-tk-luc reporter, luminescence; 0% DMSO, 100% Δ7-dafachronic acid | activation, % at 6.8 µM;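 active means activation above the mean of all tested compounds plus 3 SD, cut at about 5.5% in these data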
ssDAF12 agonist: activators of S. stercoralis DAF-12 nuclear receptor. HEK293 ssDAF-12/GRIP1 lit1-tk-luc reporter, luminescence; % of 3 µM dafachronic acid response. activation, % at 6.8 µM. hit rate 1% among 370,000. AID 652126;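 active means activation above the mean over all tested compounds plus 3 SD, cut at about 0.9% in these data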
NF-kB expr up: raises NF-kB expression in human neuronal cells; fold change at 12.5 µM; hit rate 1.6% among 190,000; NF-kB reporter expression; active compounds read high; AID 1239; in the data active means fold change above about 3.3
hgDAF-12 ag: agonists of H. glycines DAF-12 nuclear receptor; HEK293 GAL4-hgDAF12 UAS-luciferase reporter, agonist luminescence; normalized to butyrate control; activation, % at 6.8 µM; hit rate 1.8% among 370,000;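 active means activation above a cutoff set at the mean of all screened compounds plus 3 SD, cut at about 10% in these data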
Large screens that a line does not name were inactive. Most compounds without a hit are left out; they make up all but 3.4% or so of the library.

Cc1nc(-c2ccc3c(c2)OCCO3)cs1	none
Cc1ccc2nc3ccc(N4CCN(C)CC4)nn3c(=O)c2c1	hcDAF12 agonist 5.7
O=[N+]([O-])c1nn(-c2ccc3c(c2)OCCO3)n(O)c1=NCc1ccc(F)cc1	none
Cc1ccc(C(=O)c2cc([N+](=O)[O-])ccc2N2CCOCC2)c(C)c1	NF-kB expr up 5.4
Cc1cccc(NC(=O)c2ccc(N3CCCCC3)c([N+](=O)[O-])c2)n1	APP 5'UTR act 159, NF-kB expr up 5.2
Cc1ccccc1CN1CCCCC(NC(=O)Nc2cccc([N+](=O)[O-])c2)C1=O (stereo not drawn)	none (no result: APP 5'UTR act, NF-kB expr up)
O=C(Nc1ccc(-c2nc3ccccc3[nH]2)cc1)C1CCCO1 (stereo not drawn)	APP 5'UTR act 180, NF-kB expr up 4.6, hgDAF-12 ag 13
CC(C)CCNC(=O)C(=O)Nc1ccccc1	hgDAF-12 ag 13
CCOc1ccc2nc(N3C(=O)CNC3=S)sc2c1	none (no result: APP 5'UTR act, NF-kB expr up)
CC(C)CCNC(=O)c1ccc(-c2ccccc2)cc1	none (no result: hcDAF12 agonist, ssDAF12 agonist, hgDAF-12 ag)
CCCc1cc(C(=O)Nc2cccc(C(C)=O)c2)no1	hcDAF12 agonist 5.9
CN(CCC#N)c1ccc(C=C(C#N)c2ccc(Br)cc2)cc1	none (no result: APP 5'UTR act, NF-kB expr up)
O=C(NCCOc1ccccc1)c1ccccc1Cl	hgDAF-12 ag 12 (no result: APP 5'UTR act, NF-kB expr up)
O=C(NCCc1ccccc1)OCc1cn(Cc2ccc(C(F)(F)F)cc2)nn1	none (no result: APP 5'UTR act, NF-kB expr up)
COC(=O)[C@@H]1N=C(c2ccc(OC)cc2)O[C@]12C(=O)N(Cc1cn(Cc3ccccc3)nn1)c1cccc(Cl)c12	none (no result: APP 5'UTR act, NF-kB expr up)
CCN(C(=O)Cn1c([N+](=O)[O-])cnc1C)c1ccccc1	ssDAF12 agonist 1.5 (no result: APP 5'UTR act, NF-kB expr up)
N#C/C(=C(/O)CSc1nnc(Cc2cccs2)n1C1CCCCC1)c1nc2ccccc2[nH]1	hcDAF12 agonist 7.1
Cc1ccc(C(=O)c2cc([N+](=O)[O-])ccc2N2CCOCC2)cc1C	none
Cc1ccc(NC(=O)c2cc3ccccc3o2)cc1S(=O)(=O)N(C)C	NF-kB expr up 5.2, hgDAF-12 ag 11
CC(NC(=O)CN1C(=O)NC2(CCCCCC2)C1=O)c1ccccc1Cl (stereo not drawn)	ssDAF12 agonist 1.1 (no result: APP 5'UTR act, NF-kB expr up)
CCC(=O)Nc1ccc2c(c1)ncn2C	none
Cc1nn(-c2ccccc2)c(N)c1N=Nc1ccc(Cl)cc1	NF-kB expr up 4.51, hgDAF-12 ag 18.1
Cn1c2ccc(Br)cc2c2nnc(SCC(=O)O)nc21	hcDAF12 agonist 5.7 (no result: APP 5'UTR act, NF-kB expr up)
Cc1cc(NC(=O)CSc2nc(C(C)C)nc3sc4c(c23)CCCC4)no1	ssDAF12 agonist 1.3
C/[N+]([O-])=C/c1c(OCc2ccc(Cl)cc2Cl)ccc2ccccc12	hcDAF12 agonist 6.0
CCOC(=O)[C@@]12CCCC=C1N(CCc1ccc(Cl)cc1)C(=O)[C@H]2CC(=O)N1CCN(C(=O)c2ccco2)CC1	none (no result: APP 5'UTR act, NF-kB expr up)
COc1ccc2c(c1)CNC2CS(=O)(=O)NCc1ccccc1 (stereo not drawn)	none (no result: APP 5'UTR act, NF-kB expr up)
Cn1c(SCc2nnc(-c3ccccc3Br)o2)nc2sc3c(c2c1=O)CCC3	NF-kB expr up 4.5
CCc1ccc(C(=O)COC(=O)c2n[nH]c3ccccc23)cc1	NF-kB expr up 5.47
CCOC(=S)SCc1cn2cccc(C)c2n1	NF-kB expr up 3.8
Cc1cc(C(=O)CN2C(=O)c3ccccc3C2=O)c(C)n1Cc1cccs1	none
O=C(NCCc1ccccc1)c1cccnc1	hgDAF-12 ag 11
O=C(NN=C1CCCCCCC1)c1ccccn1	APP 5'UTR act 170
O=[N+]([O-])c1ccccc1NCCNc1ncc(C(F)(F)F)cc1Cl	none
Brc1ccc(-c2nnc(-c3ccccc3Br)o2)cc1	APP 5'UTR act 169
CCc1cc(C(=O)NNC(=S)Nc2ccccc2C)cs1	NF-kB expr up 4.3, hgDAF-12 ag 12
Nc1ccc[n+](CC(=O)c2ccccc2)c1	none (no result: APP 5'UTR act, NF-kB expr up)
O=C1CSC(=S)N1Cc1cccnc1	NF-kB expr up 4.8
COc1ccc(-c2nnc(SCC(=O)Nc3cccc(Cl)c3)o2)cc1	APP 5'UTR act 214
CC1CCCC(NCC(=O)Nc2ccc(C(N)=O)cc2)C1C (stereo not drawn)	ssDAF12 agonist 1.7
CC(=O)C(C)Oc1ccc2c3c(c(=O)oc2c1)CCCCC3 (stereo not drawn)	hgDAF-12 ag 11
O=S1(=O)c2ccc(N3CC[C@H](O)C3)cc2O[C@@H]2CCN1C2	none (no result: APP 5'UTR act, NF-kB expr up)
Cc1cc(C=C2C(=O)c3ccccc3C2=O)c(C)n1-c1ccc(Cl)cc1	none
COC(=O)[C@]12C[C@H](CC(=O)N3CCCC3)C(=O)N(CCc3ccc(OC)c(OC)c3)C1=C[C@H](C1CCCC1)O[C@@H]2C	none (no result: APP 5'UTR act, NF-kB expr up)
